Laboratory results reported in PubChem BioAssay (NCATS).
Results filed as inconclusive are left out. Calls of active or inactive are those of the source. Unless noted, calls come from the whole dose curve.

Test system: not listed separately
Experiment: qHTS for Inhibitors of the Functional Ribonucleoprotein Complex (vRNP) of Lymphocytic Choriomeningitis Arenaviruses (LCMV): Viability assay - alamar blue signal for LCMV Primary Screen (AID 1347085; calls by dose curve; tested in HEK293 reporter line; note: nearly all actives have a fitted effect of over 80% in size)
Conditions: alamar blue viability counter-screen, LCMV vRNP screen cells; series mostly up to 57.5 µM; activity change, negative = lower viability: at the top concentration
% is set by controls: 0 for no effect and ±100 for the full control effect; potency is the fitted concentration of half-maximal effect.

SMILES | activity change, negative = lower viability | Potency
Nc1ncn([C@@H]2O[C@H](CO)[C@@H](O)[C@@H]2O)c(=O)n1 | -15.9% (inactive) | –
Cc1nc(NC(=O)N2CCC[C@@H]2C(N)=O)sc1-c1csc(C(C)(C)C)n1 | -2% (inactive) | –
Cc1nccc2c1[nH]c1ccc(Br)cc12 | -0.543% (inactive) | –
COc1cc2c(Nc3ccc(Cl)c(Cl)c3F)ncnc2cc1OCC1C[C@@H]2CN(C)C[C@H]2C1 | – | 1.93 µM (active)
OC1c2ccccc2N=C2CCCN21 (stereo unspecified) | -28% (inactive) | –
COc1cc(O)c2c(=O)c(-c3ccc(O[C@@H]4O[C@H](CO)[C@@H](O)[C@H](O)[C@H]4O)cc3)coc2c1 | -47.7% (inactive) | –
COc1cc2c(cc1OC)C(C)N(Cc1ccc3c(c1)OCO3)CC2 (stereo unspecified) | -14.5% (inactive) | –
O=C(C=Cc1ccccc1O)c1ccccc1O | -25.4% (inactive) | –
Cc1ccc([C@@H]2O[C@H](CO)[C@@H](O)[C@H](O)[C@@H]2O)cc1Cc1ccc(-c2ccc(F)cc2)s1 | – | 34.3 µM (active)
C=C1C[C@H](OC(=O)C(C)(O)CCl)C2C(=C)C(=O)O[C@@H]2C2C1C[C@H](O)[C@]2(O)CCl (stereo partly specified) | -24.1% (inactive) | –
COc1ccc(Cc2ccc(NC(N)=O)cc2)cc1-c1cccc(Cl)c1 | – | 9.68 µM (active)
COc1cc2c(cc1OC)-c1cc3cc(OC)c(OC)cc3c(=O)n1CC2 | -27.2% (inactive) | –
COc1cc(C(=O)O[C@H]2C/C(C)=C/CC[C@@]3(C)O[C@@H]3[C@H](O)[C@@H]2C(C)C)cc(OC)c1OC | -28.6% (inactive) | –
Nc1ccc(S(=O)(=O)Nc2ncccn2)cc1 | -0.95% (inactive) | –
COc1cc2c3cc1Oc1c(OC)c(OC)cc4c1[C@H](Cc1ccc(cc1)Oc1cc(ccc1O)C[C@H]3N(C)CC2)N(C)CC4 | -21.4% (inactive) | –
C[C@H](NC(=O)C(C#N)=Cc1cccc(Br)n1)c1ccccc1 | -35.5% (inactive) | –
CC=C(C(=CC)c1ccc(O)cc1)c1ccc(O)cc1 | – | 2.43 µM (active)
O=C1NC(=O)C(=Cc2ccc(-c3ccc(F)cc3)o2)S1 | 4.99% (inactive) | –
CC=CC(C)=CC(C)C(=O)CC(O)CC1CC(=O)NC(=O)C1 (stereo unspecified) | -25.8% (inactive) | –
OCC1OC(n2cnc3c(NCc4ccccc4O)ncnc32)C(O)C1O (stereo unspecified) | – | 4.47 µM (active)
Oc1ccc2c(c1)OCC1(O)Cc3cc(O)c(O)cc3C21 (stereo unspecified) | 0.81% (inactive) | –
C=CC(=O)Nc1cc(NC(=O)c2ccc(C)c(NC(=O)c3ccno3)c2)cc(C(F)(F)F)c1 | -4.45% (inactive) | –
CC/C=C\[C@H](O)[C@H](O)C1=C(C)C(=O)[C@]2(O1)C(=O)N[C@@](OC)(C(=O)c1ccccc1)C2O (stereo partly specified) | -32.8% (inactive) | –
NS(=O)(=O)OC[C@@H]1C[C@@H](n2ccc3c(N[C@H]4CCc5ccccc54)ncnc32)C[C@H]1O | – | 13.7 µM (active)

Target: Nucleoprotein (Lymphocytic choriomeningitis virus (strain Armstrong)) (UniProt P09992)
Sequence (P09992 whole entry, looked up): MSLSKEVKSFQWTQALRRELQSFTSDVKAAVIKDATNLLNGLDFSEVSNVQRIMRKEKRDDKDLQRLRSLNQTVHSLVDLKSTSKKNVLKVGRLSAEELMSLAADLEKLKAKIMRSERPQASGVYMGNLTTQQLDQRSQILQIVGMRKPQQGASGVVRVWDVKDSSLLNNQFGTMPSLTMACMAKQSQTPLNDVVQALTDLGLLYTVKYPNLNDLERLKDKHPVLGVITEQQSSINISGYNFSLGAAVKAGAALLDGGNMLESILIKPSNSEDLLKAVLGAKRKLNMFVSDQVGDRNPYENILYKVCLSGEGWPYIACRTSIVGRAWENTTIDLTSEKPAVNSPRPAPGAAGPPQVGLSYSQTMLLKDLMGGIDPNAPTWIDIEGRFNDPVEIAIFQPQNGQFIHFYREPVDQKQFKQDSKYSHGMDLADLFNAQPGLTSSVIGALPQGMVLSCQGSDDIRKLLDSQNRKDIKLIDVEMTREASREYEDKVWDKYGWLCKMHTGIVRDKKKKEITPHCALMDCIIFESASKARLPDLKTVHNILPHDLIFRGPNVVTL
Experiment: qHTS for Inhibitors of the Functional Ribonucleoprotein Complex (vRNP) of Lymphocytic Choriomeningitis Arenaviruses (LCMV): LCMV Primary Screen - GLuc reporter signal (AID 1347086); note: nearly all actives have a fitted effect of over 70% in size
Conditions: LCMV minigenome vRNP cell assay, Gaussia luciferase reporter; series mostly up to 57.5 µM; activity change, negative = inhibition: at the top concentration

SMILES | activity change, negative = inhibition | Potency
CC1(C)CCC[C@@]2(C)C1CC[C@@](C)(O)[C@@H]2CC[C@@](C)(O)C1CO1 (stereo partly specified) | 0.536% (inactive) | –
C[C@]12CC[C@H]3C(=CCc4cc(O)ccc43)[C@@H]1CCC2=O | -10.3% [at 115 µM] (inactive) | –
COc1ccc(-c2cc(=O)c3c(OC)c(OC)c(OC)c(OC)c3o2)cc1 | 38.9% (inactive) | –
CC(=O)O[C@@]12CO[C@H]1C[C@H](O)[C@@]1(C)C(=O)[C@H](O)C3=C(C)[C@@H](OC(=O)C(O)[C@@H](NC(=O)OC(C)(C)C)c4ccccc4)C[C@@](O)([C@@H](OC(=O)c4ccccc4)[C@@H]21)C3(C)C (stereo partly specified) | -91.2% (inactive) | –
O=C1NC(=O)C(=Cc2ccc(-c3ccc(F)cc3O)o2)S1 | -0.448% (inactive) | –
Nc1ncn([C@@H]2O[C@H](CO)[C@@H](O)[C@@H]2O)c(=O)n1 | -27.5% (inactive) | –
Cc1nc(NC(=O)N2CCC[C@@H]2C(N)=O)sc1-c1csc(C(C)(C)C)n1 | 18% (inactive) | –
Cc1nccc2c1[nH]c1ccc(Br)cc12 | -5.89% (inactive) | –
COc1cc2c(Nc3ccc(Cl)c(Cl)c3F)ncnc2cc1OCC1C[C@@H]2CN(C)C[C@H]2C1 | – | 2.43 µM (active)
COc1cc(O)c2c(=O)c(-c3ccc(O[C@@H]4O[C@H](CO)[C@@H](O)[C@H](O)[C@H]4O)cc3)coc2c1 | -34.2% (inactive) | –
COc1cc2c(cc1OC)C(C)N(Cc1ccc3c(c1)OCO3)CC2 (stereo unspecified) | 18.6% (inactive) | –
C=C1C[C@H](OC(=O)C(C)(O)CCl)C2C(=C)C(=O)O[C@@H]2C2C1C[C@H](O)[C@]2(O)CCl (stereo partly specified) | -28.6% (inactive) | –
COc1cc2c(cc1OC)-c1cc3cc(OC)c(OC)cc3c(=O)n1CC2 | -32.9% (inactive) | –
COc1cc(C(=O)O[C@H]2C/C(C)=C/CC[C@@]3(C)O[C@@H]3[C@H](O)[C@@H]2C(C)C)cc(OC)c1OC | -7.57% (inactive) | –
Nc1ccc(S(=O)(=O)Nc2ncccn2)cc1 | 77.2% (inactive) | –
COc1cc2c3cc1Oc1c(OC)c(OC)cc4c1[C@H](Cc1ccc(cc1)Oc1cc(ccc1O)C[C@H]3N(C)CC2)N(C)CC4 | -32.6% (inactive) | –
C[C@H](NC(=O)C(C#N)=Cc1cccc(Br)n1)c1ccccc1 | -6.96% (inactive) | –
O=C1NC(=O)C(=Cc2ccc(-c3ccc(F)cc3)o2)S1 | 29.8% (inactive) | –
CC=CC(C)=CC(C)C(=O)CC(O)CC1CC(=O)NC(=O)C1 (stereo unspecified) | -33.6% (inactive) | –
Oc1ccc2c(c1)OCC1(O)Cc3cc(O)c(O)cc3C21 (stereo unspecified) | -12.5% (inactive) | –
C=CC(=O)Nc1cc(NC(=O)c2ccc(C)c(NC(=O)c3ccno3)c2)cc(C(F)(F)F)c1 | 10.1% (inactive) | –
CC/C=C\[C@H](O)[C@H](O)C1=C(C)C(=O)[C@]2(O1)C(=O)N[C@@](OC)(C(=O)c1ccccc1)C2O (stereo partly specified) | -22.7% (inactive) | –
